Assay results as given in the supplement of paper PMC12632987.

B1: usp_38_diff_out_4_12_560 (protein)
chain: AEEEHKKKLEEAKKELEKLSEELKELADKKLEEVKEKKDKATLKEAEKEINEKITELAEKTLKALELAETDEDLQKILDLYDDTATYVSEKAAEMREILK
B2: usp_38_diff_out_4_12_559 (protein)
chain: AEEEHKEALEKAKEELKKLSEETIKLAKELLEKVKKEKSRATLKEANEKLNKKITELAEATLKALELAETDEELQEILDLWDKTSTEISRLAKEMREILK
B3: usp_38_diff_out_4_126_547 (protein)
chain: GREKEFEKLKKEAEELLKKAKELLEKAKEALDKDPKKAQEYLDKALEYLGKLAKLLREMRRVAEGDPELQKEVKELQKKADELVDEYTKAAEEIYLALAE
B4: usp_38_diff_out_4_126_546 (protein)
chain: SRKEEFEKLKKEAEEKMKEAKKLLAEALAALDKDPEKALALLDKAWDALGEAAALLREMRRIAADDPELRKEVKKLEEELDELIDEFTEAATRIYLKIAE
B5: usp_38_diff_out_3_65_542 (protein)
chain: KVEELLKKAEEKLKEAREKIRELRERVETDPELTEEEIVEMLDEAADLLVEAGEYIREAKKLNPDEEAKKKIKELEKELEELIDEYVEAGERAFLAYGER
B6: usp_38_diff_out_3_65_532 (protein)
chain: KVEELLKKAEEKLEEAEKKIKELEKRVKEDPNITEEEVNEMLDEAADLIVEAGKYIREAKKLNPDEEQQERIKELEERLDEVIDLYVKAGEAGFLAVGER
B7: usp_38_diff_out_4_99_564 (protein)
chain: MKEEMVKKVKELKKEAEELLKKAKEAFKLSHEERKKVAEELSKELDELAKELGKIYFEARDTGDKELIKAVNKEADEFVKAYNEAAKELNLLRHEVLEEE
B8: usp_38_diff_out_4_12_558 (protein)
chain: SEEERKKKREEALKELKKLSEDAKATADKLLAEVKKKKDKATLKAANATLNDLLTKLAEKTLEALELAENDEELEEILKIYDDTATYITTKAAEMKAVLK
B9: usp_38_diff_out_4_12_553 (protein)
chain: AAEERQKALEKALAEMQKLHEETVKKLKELLEELKKTKKEEILKEAEKLANDALTKLAELTTKALELAETPEEQQAILDLYAQQVTEIVTLMQEAKEAMK
B10: usp_38_diff_out_3_65_541 (protein)
chain: EIEKLLKEAKKYLEEAKKIIEELRERTRTDPTLTIEEVNEMLDKAADLLVKAGEYIEKAKKLNPDEKQKKEIEKLKKELEELLDEYVEAGEEAYLAVGER
B11: usp_38_diff_out_4_126_545 (protein)
chain: SREEEFKKLEKEAEKKIEEAKKLLEEALKELDKDPEKALELLDKAWDALGEAAKLLREMRRVAADDEELRKRYKELEEKLDKLIDEFTKAATYIFEKIAE
B12: usp_38_diff_out_3_65_540 (protein)
chain: EVQELLERAERHLEEAEEIIEELERRTETDPTLTIDEVVEMLDEAADHLVAASEDIKEAKKLNPDEEQKKRIEELEKRLDELIDRYVEAGERAFLAVGER
B13: usp_38_diff_out_4_12_552 (protein)
chain: AEEERRKELEELLREMEELTEETVARMKELLKELKETKDEEVYEELLKLAEEALTRLAELTTRALELAETDEELEEILRRYSEAVDEIVALMQEARKAMK
B14: usp_38_diff_out_4_12_555 (protein)
chain: SAEEEKEKLEKLKEELKKKSEELKELADKLLAEVKEKKDRATYKKAEEELNKKLTELAELTLETLEATDDDEELEEILKLTDETFTYVSEKAAEMREIMK
B15: usp_38_diff_out_4_126_543 (protein)
chain: DREKAFDELAKEAEALMKEAKEYLEKAKEAMDKDPEKAKEYLDKAYEALGKLSKALREMRRIARDDPELRKRYKELLKKANELVSEFTKVAEELLLKLSE
B16: usp_38_diff_out_3_65_539 (protein)
chain: KVEELLERAQEHLEKAEELVEGLRERTATDPTLTIDEVVAMLDEAADHLVAAAQDIEEAKKLDPDEEQQERLEELQERLDRLIDEYERAGREAFLAVGER
B17: usp_38_diff_out_3_65_533 (protein)
chain: KVEELLKKAEEKLKEAEKKIRELEERVETDPSLTEEEVNAMLDEAADLIVEAGKYIREAKKLNPDEEQKKRIEELEKRLDEVIDLYVEAGERAFLAVGER
B18: usp_38_diff_out_4_126_548 (protein)
chain: SREEEFEKLKEEANKKMKEAKELLEKAKKLLDKDKEEALKYLDEAAEKLGEASKLLRKMREVAKGDEELRKEYKELLEKLNELVDEYTKVATEIYLALAE
B19: usp_38_diff_out_3_65_534 (protein)
chain: EVEELLKEAQKKLKEARAIIEALRERVESDPTITIDEVNARLDEAADKIVEAGQYIREAKKLNPDEEQKKKIEELEKELDEVLDEYRETAEFAFLRVAER
B20: usp_38_diff_out_4_12_556 (protein)
chain: SPEEEEEARERALRELEERSRRLREEAERLLARVKETRDEATYKEANERLNKGLTELAELTLRTLELTDDDEELERILRLTDETFRYVSEKAAEMRELMK
B21: usp_38_diff_out_3_65_536 (protein)
chain: EVEKLLEEAKKYLEEARKIVEELRREVEEDPTITIDEVNEKLDEAADKIVAAGQKIREAKKLNPDEEQKKQLEELEKELDEVLELYRETAEYAFLKVAER
B22: usp_38_diff_out_4_12_551 (protein)
chain: SAEERRRKREEALERLRRLAEEATREAERLKKEVEEKKDEATLEEALKRANELITELSEATLEALELAENLEEVEEVLRLAEPAFDALAELRVKIEEARK
B23: usp_38_diff_out_3_65_537 (protein)
chain: EVEELLEEAERRLEEARELIEALRREVESDPSLTIDEVNARLDEAVDLLVEAGEAIRRARRLDPDPEQRERLEELERRLDEVLRLYRETAEFAFLTVAER
B24: usp_38_diff_out_3_65_535 (protein)
chain: KIEELLKEAEKYLEEAEKLVEELRRRVESDPTLTIDELNARLDEAADLIVKAGQKIREAKKLNPDEEQKKKLKELEKRLDEVLKKYREAAEEGFLRVAER
B25: usp_38_diff_out_4_126_550 (protein)
chain: SMKEELEKKLEEAKKLAEEALKAAARLVELAATDPSKVAEARAELDALIAAFTKAANEALKLARKDGKYKEEVTKEIDKLTDEVVEAEGKAVEAVAEALA
B26: usp_38_diff_out_4_12_554 (protein)
chain: SAEERRRRFEEALREMERLHRETIEKLEELKEELKKTKDEKVLEEAEKLANEALSRLAELTTRALEEAENDEEVQEILDLYSRHVDEIVTLMNEMKKIMK
B27: usp_38_diff_out_4_12_557 (protein)
chain: AEEEREREFKRKREELKRLSEETKERADKLLEEVKKKKDKATLKEATKKLNEDLTKLAELTLETLELAETDEEVQEILDLFDDTATYVSEKAAEMKEILK
B28: usp_38_diff_out_4_12_561 (protein)
chain: SEEERKKIAEEALEEMEKKSKEVKEKAKKAKEEAIKTKDLAAFNKKMNELIKELTDLTLEKLEKLAEIGDDETIEEILRIAGETFKELSKLAKEVKEAAK
B29: usp_38_diff_out_4_126_544 (protein)
chain: SREAEFAALRAEAEAALAEAERLLAEARAELDKDPEKALELLDRAWDALGRAAALLREMRRIAADDPALRAELAALRARLDALIDEFTAAATEIYEKIAE
B30: usp_38_diff_out_4_126_549 (protein)
chain: DREKQAEELEKKLEEALKKAKEYLKKAKELLDKDKEETLKALDKSWEALGKASELLRELRRIAIDDPELRERYKKLLEEANKLVDEFTKAAEEIYLKLSE
B31: usp_38_diff_out_3_65_538 (protein)
chain: EVQKLLEEAQKLLDEATKIIDELKERVESDPTLTIDEVNEMLDKAADKIVAAGEKINEAKKLNPDEEQKKQIEELEKRLDEVIEKYREAAEYAFLRVAER
B32: usp_38_diff_out_4_12_562 (protein)
chain: SMEEKEKKVKEALEEMKKLSEEAKEKAKKAAEEAKKTGNLAEFNKKMNELINKLTEKTLEVLEKLAELGDEESIEEVLKITSETFTYISQLAAEVKKAAA

Biological target: T1, USP38, Q8NB14
T1 chain: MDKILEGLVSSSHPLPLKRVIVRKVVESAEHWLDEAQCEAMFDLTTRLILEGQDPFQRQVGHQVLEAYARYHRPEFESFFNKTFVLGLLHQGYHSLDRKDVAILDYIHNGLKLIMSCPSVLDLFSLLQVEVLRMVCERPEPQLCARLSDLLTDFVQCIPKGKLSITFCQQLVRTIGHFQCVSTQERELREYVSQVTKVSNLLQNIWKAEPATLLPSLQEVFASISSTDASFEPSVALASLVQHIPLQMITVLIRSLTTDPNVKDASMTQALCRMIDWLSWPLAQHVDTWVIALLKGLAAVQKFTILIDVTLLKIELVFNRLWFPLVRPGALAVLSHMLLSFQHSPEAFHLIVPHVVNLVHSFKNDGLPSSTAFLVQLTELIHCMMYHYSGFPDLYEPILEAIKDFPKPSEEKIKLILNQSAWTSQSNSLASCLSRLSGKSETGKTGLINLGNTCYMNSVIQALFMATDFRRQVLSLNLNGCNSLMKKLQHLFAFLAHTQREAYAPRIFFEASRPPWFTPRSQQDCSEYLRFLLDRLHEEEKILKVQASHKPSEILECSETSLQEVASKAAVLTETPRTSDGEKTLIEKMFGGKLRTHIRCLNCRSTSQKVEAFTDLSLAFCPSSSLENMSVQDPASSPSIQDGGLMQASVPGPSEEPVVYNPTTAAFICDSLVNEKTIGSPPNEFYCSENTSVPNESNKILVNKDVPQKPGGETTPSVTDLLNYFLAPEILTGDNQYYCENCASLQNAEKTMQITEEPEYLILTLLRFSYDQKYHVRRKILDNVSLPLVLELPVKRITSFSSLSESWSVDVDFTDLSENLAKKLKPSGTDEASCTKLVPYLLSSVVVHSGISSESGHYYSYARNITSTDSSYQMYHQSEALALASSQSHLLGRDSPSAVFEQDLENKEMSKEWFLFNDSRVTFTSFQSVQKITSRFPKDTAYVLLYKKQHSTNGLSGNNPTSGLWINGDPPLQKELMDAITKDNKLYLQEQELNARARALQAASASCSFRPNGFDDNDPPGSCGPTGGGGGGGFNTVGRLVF
Assay: median log2 fold change of GCK-ALFA target abundance (FLAG IP / Myc IP barcode read proportion) (log2 ratio); each designed protein is fused to an ALFA-tag nanobody in HEK293 cells to bring the named protein to FLAG-tagged glucokinase (GCK); Myc marks an untargeted standard; higher = target protein stabilised (more abundant)
Settings: target protein: 3xFLAG-MCP-GCK-ALFA reporter; HEK293 landing pad (RPLP)
Outline: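 Sequencing of reverse-transcribed, amplified circular RNA barcodes from anti-FLAG and anti-Myc immunoprecipitates provided the readout for an ALFA-nanobody-fused binder library recombined into HEK293 landing-pad cells. Those cells were induced with 2 μg mL^−1 doxycycline, transfected with a plasmid expressing a FLAG-tagged target and a Myc-tagged standard, and lysed after 48 h. Target abundance is the per-binder median log2 ratio of FLAG to Myc barcode read proportions. Only barcodes at a proportion of ≥10^−7 in both replicates and binders with ≥3 barcodes per replicate were kept, with a 10^−6 pseudocount added before the two replicates were pooled.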

Binder | median log2 fold change
B1 | -0.0183
B2 | -0.371
B3 | 0.575
B4 | -0.11
B5 | 0.499
B6 | -0.0854
B7 | -0.19
B8 | 0.037
B9 | 0.201
B10 | -0.0269
B11 | -0.694
B12 | 0.111
B13 | -0.539
B14 | 0.0256
B15 | -0.661
B16 | -0.504

Binder | median log2 fold change
B17 | 0.0706
B18 | 0.358
B19 | -0.0616
B20 | -0.146
B21 | -0.223
B22 | -0.341
B23 | -0.264
B24 | -0.384
B25 | 0.0827
B26 | 0.0829
B27 | -0.616
B28 | -0.892
B29 | -0.215
B30 | -1.05
B31 | -0.281
B32 | -0.588
